KB-V1 MDR tox: KB-V1 MDR subline cytotoxicity; KB-V1 MDR cells viability, CellTiter-Glo, 72 h; Potency, µM (titrated, usually from 46.1 µM), hits mostly cytotoxic; hit rate 3.4% among 400,000; AID 1347076; also: nearly all actives have a fitted effect of over 60% in size
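Readout: CellTiter-Glo luminescence, 10 min after addition. Cells: KB-V1 MDR subline, 72 h at 37 degrees C with compound. Analysis: corrected, normalized data fitted to concentration-effect curves.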
HT1080 IDH1KD tx: kills HT-1080 cells with IDH1 knockdown. hit rate 2% among 360,000. AID 686971. HT-1080 IDH1 knockdown viability, ATP luminescence, 48 h. Potency, µM (doses to about 46.1 µM), actives largely listed as cytotoxic
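After a 2 h attachment period, IDH1KD HT-1080 cells took pin-transferred compound for 48 h at 37 °C; ATP-based luminescence after 10 min room-temperature reagent incubation reported viability.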
MCF10A rerep: induces DNA re-replication in MCF 10a normal breast cells; hit rate 2.9% among 350,000; Potency, µM (series often up to 46.1 µM), actives largely listed as activators; MCF 10A DNA re-replication, Hoechst nuclear intensity, 48 h; AID 624296; also: nearly all actives have a fitted effect of over 50% in size
HT1080NT lethal: kills 2HG-producing HT-1080-NT fibrosarcoma cells | hit rate 1.6% among 360,000 | HT-1080-NT fibrosarcoma viability, CellTiter-Glo ATP luminescence, 48 h | Potency, µM (series often up to 46.1 µM), hits mostly cytotoxic | AID 686970;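 also: NT is the 2HG producing partner of a matched IDH1 knockdown line; nearly all actives have a fitted effect of over 55% in size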
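Fibrosarcoma NT cells, 750 per well in 5% FBS RPMI, were exposed to compound for 48 hours. Viability: CellTiter-Glo luminescence.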
KB-3-1 cytotox: KB-3-1 parental cell cytotoxicity | Potency, µM (series often up to 46.1 µM), most hits filed as cytotoxic | AID 1347075 | hit rate 1.4% among 400,000 | KB-3-1 viability, CellTiter-Glo ATP luminescence, 72 h; also: nearly all actives have a fitted effect of over 60% in size
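KB-3-1 cells, DMEM (no phenol red) + 10% FBS; compound by pin transfer, 72 h, 37 °C. Readout: CellTiter-Glo luminescence after 10 min. Data normalized, curve-fitted.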
SW480 rerep: induces DNA re-replication in SW480 colon adenocarcinoma cells. SW480 DNA re-replication, Hoechst DNA content imaging, 48 h. Potency, µM (doses to about 46.1 µM), most hits filed as activators. hit rate 1.8% among 340,000. AID 624297; also: nearly all actives have a fitted effect of over 55% in size
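Quantitative HTS format with DMSO vehicle controls; 48 hr drug incubation at 37 C, then 40 min Hoechst staining and scanning imager measurement at 405 nm excitation.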
Of the large screens only hits and unclear results are named; the others gave an inactive call. Only some compounds are listed: those with a hit (about 7.9% of all), similar ones and a draw of the others. Calls follow the shape of the dose curve; as a rule, active = well fitted curve in the direction sought with a large enough effect; inconclusive = small, poorly fitted or top-dose-only effect, or another doubt; inactive = no such curve, though single readings can be large; an effect the other way counts as inactive or inconclusive.

Cc1ccc(NC(=O)CSc2ncn[nH]2)cc1	none
O=C(CN1C(=O)CC(c2ccco2)Sc2ccccc21)Nc1cccc(C(F)(F)F)c1 (stereo not given)	KB-V1 MDR tox 20.6µM, KB-3-1 cytotox inconclusive (no result: HT1080 IDH1KD tx, MCF10A rerep, HT1080NT lethal, SW480 rerep)
Oc1ccc2[nH]ccc2c1	SW480 rerep 8.2µM
CCCN1CCN(C(=O)c2cc(COc3ccc4ncccc4c3)on2)CC1	KB-V1 MDR tox inconclusive, KB-3-1 cytotox inconclusive
CC(=O)OC[C@H]1O[C@@H](O/N=C/[C@@H](C)[C@H](OCc2ccccc2)C(C)C)[C@H](OC(C)=O)[C@@H](OC(C)=O)[C@@H]1OC(C)=O	none (no result: KB-V1 MDR tox, HT1080 IDH1KD tx, HT1080NT lethal, KB-3-1 cytotox)
CC1Cc2ccccc2N1C(=O)c1cc2c(=O)n3ccccc3nc2n1C (stereo not given)	KB-V1 MDR tox 5.8µM, MCF10A rerep inconclusive, KB-3-1 cytotox inconclusive
O=C(CSc1nc(-c2ccco2)cc(C(F)(F)F)n1)Nc1ccc2c(c1)OCO2	KB-V1 MDR tox 18.4µM, HT1080 IDH1KD tx inconclusive, HT1080NT lethal inconclusive, KB-3-1 cytotox inconclusive
COC(=O)c1ccc(Cn2c(C)c(C(=O)NCc3ccc(C#N)cc3)sc2=O)o1	KB-V1 MDR tox 23.1µM, HT1080 IDH1KD tx inconclusive (no result: MCF10A rerep, SW480 rerep)
CC1CCN(Cc2c(C(=O)N/N=C/c3cccc(Cl)c3)nnn2-c2nonc2N)CC1	MCF10A rerep inconclusive
O=C(Nc1nc(-c2ccccc2)cs1)c1cccc([N+](=O)[O-])c1	KB-V1 MDR tox 23µM, MCF10A rerep inconclusive
O=C1N(c2ccccc2)C2CS(=O)(=O)CC2N1c1ccc(Cl)c(Cl)c1 (stereo not given)	none
COC(CNC(=O)c1ccc2nc(-c3cccs3)c(-c3cccs3)nc2c1)OC	KB-V1 MDR tox inconclusive, MCF10A rerep inconclusive
O=C(NC1CCCCCCC1)C1CCN(c2nc3ccccc3o2)CC1	KB-V1 MDR tox 2.3µM, HT1080NT lethal inconclusive, KB-3-1 cytotox 18µM
CCN(CC)S(=O)(=O)c1ccc(OC)c(NC(=O)c2cc([N+](=O)[O-])ccc2Cl)c1	KB-3-1 cytotox 18µM
CCc1noc(C)c1C(=O)NNC(=O)c1cc(OC)c(OC)c(OC)c1	SW480 rerep 18µM
CCCCn1c(-c2ccc(C(C)(C)C)cc2)nc2cc3[nH]c(=O)c(C(C)C)nc3cc21	MCF10A rerep 18.4µM
O=C(O)c1ccccc1-c1cn2cc(Cl)ccc2n1	none
Cc1ccc(NC(=O)Cn2nc(C)c(S(=O)(=O)N(C)C)c2C)cc1C	KB-V1 MDR tox 23.1µM
O=C(CN1CCCC1)Nc1ccc(S(=O)(=O)N2CCCCC2)cc1	none
CN1CCN(c2ccc([N+](=O)[O-])cc2C(=O)c2ccc(Cl)cc2)CC1	KB-V1 MDR tox 4.6µM, HT1080 IDH1KD tx 5.2µM, MCF10A rerep 12µM, HT1080NT lethal 5.8µM, KB-3-1 cytotox 2.3µM, SW480 rerep 8.2µM
N#Cc1ccc(S(=O)(=O)N2CCN(Cc3cccs3)CC2)cc1	none
N#Cc1c(-c2ccc(Cl)cc2)c(C#N)c(=O)n(N)c1N	none
C=CCn1c(=NC(=O)c2cc(Cl)sc2Cl)sc2cc(S(N)(=O)=O)ccc21	KB-V1 MDR tox inconclusive, HT1080 IDH1KD tx inconclusive, MCF10A rerep 21µM, HT1080NT lethal inconclusive
Oc1ccccc1-c1nc(NCc2ccccc2)c2ccccc2n1	MCF10A rerep inconclusive, HT1080NT lethal inconclusive
CCSc1nnc2c(n1)[nH]c1c(C)cccc12	KB-V1 MDR tox 16µM, HT1080 IDH1KD tx inconclusive, HT1080NT lethal inconclusive, KB-3-1 cytotox inconclusive
Cn1nnnc1SCC(=O)Nc1ccccc1-c1ccccc1	none
O=c1oc2ccc3ccccc3c2cc1-c1nc2c(s1)CCc1ccccc1-2	KB-3-1 cytotox inconclusive (no result: HT1080 IDH1KD tx, MCF10A rerep, HT1080NT lethal, SW480 rerep)
COC(=O)C1=CN(Cc2ccc(OC)c(OC)c2)C=C(C(=O)OC)C1c1ccc(F)cc1	MCF10A rerep 18.4µM, KB-3-1 cytotox inconclusive, SW480 rerep 20.6µM
CC1CCCN(S(=O)(=O)c2ccc([N+](=O)[O-])cc2)C1 (stereo not given)	none
Cc1ccc(C)c(-c2cc(C(=O)NCc3cccs3)c3ccccc3n2)c1	KB-V1 MDR tox 12µM, MCF10A rerep inconclusive, SW480 rerep inconclusive
CC1CCc2c(sc3nc(C4CC4)nc(N4CCN(C(=O)c5ccco5)CC4)c23)C1 (stereo not given)	KB-V1 MDR tox inconclusive, HT1080 IDH1KD tx 23µM, MCF10A rerep 16µM, HT1080NT lethal inconclusive, KB-3-1 cytotox inconclusive, SW480 rerep inconclusive
CCOc1ccc(Nc2oc(-c3cccc(Cl)c3)nc2C#N)cc1	MCF10A rerep 16.4µM, SW480 rerep inconclusive
CCC(C)NC(=O)c1ccc(-n2c(=S)[nH]c3ccccc3c2=O)cc1 (stereo not given)	none
CC(C)CCN1CCN(Cc2ccc(Sc3nncn3C)o2)CC1CCO (stereo not given)	none
O=C1C=CC(=O)N1CCCCCCN1C(=O)C=CC1=O	KB-V1 MDR tox 18µM, HT1080 IDH1KD tx inconclusive, MCF10A rerep 3.7µM, HT1080NT lethal inconclusive, KB-3-1 cytotox inconclusive, SW480 rerep 12µM
CC(=O)N1CCCc2cc(S(=O)(=O)N3CCC(C(=O)NC4CCC(C)CC4)CC3)ccc21 (stereo not given)	none (no result: HT1080 IDH1KD tx, MCF10A rerep, HT1080NT lethal, SW480 rerep)
Cc1cccc(OCCCN2CCCCCC2)c1	none
Cc1ccc(C(=O)/C=C/Nc2cccc(O)c2)cc1	HT1080 IDH1KD tx inconclusive, MCF10A rerep 23µM, SW480 rerep inconclusive
Cc1cccc(NC(=S)/N=C(\N)Nc2nc(C)c3ccccc3n2)c1	KB-V1 MDR tox inconclusive, KB-3-1 cytotox inconclusive
CCOC(=O)CNC(c1ccccc1)c1cc(Br)ccc1NC(=O)c1cccc(Cl)c1 (stereo not given)	KB-V1 MDR tox inconclusive (no result: HT1080 IDH1KD tx, MCF10A rerep, HT1080NT lethal, SW480 rerep)
CCc1ccc2[nH]c(=O)c(CN(CCN(CC)CC)C(=O)Nc3ccccc3OC)cc2c1	HT1080 IDH1KD tx inconclusive, HT1080NT lethal 16µM, KB-3-1 cytotox inconclusive
CC(C)N(CC(N)=O)C(=O)Cc1coc2cc3c(cc12)CCC3	none
COc1ccc([N+](=O)[O-])cc1NC(=S)NC(NC(=O)C(c1ccccc1)c1ccccc1)C(Cl)(Cl)Cl (stereo not given)	HT1080 IDH1KD tx 5.8µM, MCF10A rerep inconclusive, HT1080NT lethal inconclusive, KB-3-1 cytotox inconclusive

Assay outcomes deposited in PubChem by National Center for Advancing Translational Sciences (NCATS).
